PubChem BioAssay (NCI)
This is part of a sample that, as a whole, favours compounds with a hit. Of some 83,000 tested, about 20% had one in any assay.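 Testing used 96-well plates and a 48-hour single-concentration exposure. Example: -40 means 40% of the starting cells died.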 The source made the active and inactive calls. How the source made its calls: active means growth percent below 10; inactive means the rest.

Assays:
Test in all cases: NCI-60 one-dose screen, 48 h (100 = growth as untreated, 0 = no growth, -100 = all killed)
Details in all cases: 10 µM unless noted
NCI-H23 lung = tested on: NCI-H23 lung
NCI-H226 lung = tested on: NCI-H226 lung
NCI-H322M lung = tested on: NCI-H322M lung
HOP-62 NSCLC = tested on: HOP-62 NSCLC
NCI-H460 lung = tested on: NCI-H460 lung
HOP-92 NSCLC = tested on: HOP-92 NSCLC
A549/ATCC NSCLC = tested on: A549/ATCC NSCLC
786-0 renal = tested on: 786-0 renal
COLO 205 colon = tested on: COLO 205 colon
DU-145 prostate = tested on: DU-145 prostate
K-562 leukemia = tested on: K-562 leukemia
MDA-MB-231 breast = tested on: MDA-MB-231 breast
RXF 393 renal = tested on: RXF 393 renal
SF-268 CNS = tested on: SF-268 CNS
SF-295 CNS = tested on: SF-295 CNS
SF-539 CNS = tested on: SF-539 CNS
UACC-257 melanoma = tested on: UACC-257 melanoma
M14 melanoma = tested on: M14 melanoma
MALME-3M melanoma = tested on: MALME-3M melanoma

Measured: growth

COC(=O)CC1=C(c2ccc([N+](=O)[O-])cc2)CCC1=O
inactive: NCI-H23 lung 100% | NCI-H226 lung 94% | NCI-H322M lung 115% | HOP-62 NSCLC 102% | NCI-H460 lung 103% | HOP-92 NSCLC 89.5% | A549/ATCC NSCLC 94.7% | 786-0 renal 104% | COLO 205 colon 98.2% | DU-145 prostate 101% | K-562 leukemia 98.7% | MDA-MB-231 breast 102% | RXF 393 renal 110% | SF-268 CNS 101% | SF-295 CNS 100% | SF-539 CNS 97% | UACC-257 melanoma 109% | M14 melanoma 109%

O=C1Nc2ccc(C(=O)O)c(O)c2C1=O
inactive: NCI-H23 lung 107% | NCI-H226 lung 104% | NCI-H322M lung 105% | HOP-62 NSCLC 97.4% | NCI-H460 lung 105% | HOP-92 NSCLC 97.3% | A549/ATCC NSCLC 96.9% | 786-0 renal 109% | COLO 205 colon 104% | DU-145 prostate 111% | K-562 leukemia 107% | MDA-MB-231 breast 113% | RXF 393 renal 116% | SF-268 CNS 104% | SF-295 CNS 108% | SF-539 CNS 94.4% | UACC-257 melanoma 117% | M14 melanoma 107%

CN(C)CCCN=c1cc2c(=O)n(CCCN(C)C)c(=O)c3c(NCCCN(C)C)cc4c(O)n(CCCN(C)C)c(=O)c1c4c3-2
inactive: NCI-H23 lung 21.1%
active: NCI-H226 lung -33.2% | NCI-H322M lung -26.9% | HOP-62 NSCLC -11.4% | NCI-H460 lung -43.5% | HOP-92 NSCLC -0.168% | A549/ATCC NSCLC -30.8% | 786-0 renal -47.5% | COLO 205 colon -56.6% | DU-145 prostate -40.7% | K-562 leukemia 6.48% | MDA-MB-231 breast -0.632% | RXF 393 renal -68.3% | SF-268 CNS 1.31% | SF-295 CNS -34.8% | SF-539 CNS -23% | UACC-257 melanoma -27.3% | M14 melanoma 3.47%

CCC(=O)Nc1cc2c(cc1Cl)-c1ccccc1C2
inactive: NCI-H23 lung 89.1% | NCI-H226 lung 81.7% | NCI-H322M lung 106% | HOP-62 NSCLC 97.6% | NCI-H460 lung 98.2% | HOP-92 NSCLC 76.9% | A549/ATCC NSCLC 94.2% | 786-0 renal 91.5% | COLO 205 colon 99.4% | DU-145 prostate 109% | K-562 leukemia 104% | MDA-MB-231 breast 74.5% | RXF 393 renal 102% | SF-268 CNS 84.3% | SF-295 CNS 121% | SF-539 CNS 94.3% | UACC-257 melanoma 96.6% | M14 melanoma 102%

CC[C@@H](C)/C=C(C)/C=C/C(O)=C1\C(=O)N[C@@H](Cc2ccc(OC(=O)[C@@](OC)(c3ccccc3)C(F)(F)F)cc2)C1=O
inactive: NCI-H23 lung 99.2% | NCI-H226 lung 104% | NCI-H322M lung 91% | HOP-62 NSCLC 110% | NCI-H460 lung 79.8% | HOP-92 NSCLC 41.5% | A549/ATCC NSCLC 97.2% | 786-0 renal 90.8% | COLO 205 colon 118% | DU-145 prostate 73.2% | MDA-MB-231 breast 89.5% | RXF 393 renal 109% | SF-268 CNS 61.9% | SF-295 CNS 74.2% | SF-539 CNS 114% | UACC-257 melanoma 94% | M14 melanoma 97%
active: K-562 leukemia 9.3%

CCOC(=O)Nc1ccc2c3c(cccc13)-c1ccccc1-2
active: M14 melanoma 6.41%
inactive: NCI-H23 lung 42.8% | NCI-H226 lung 63.1% | NCI-H322M lung 50.6% | HOP-62 NSCLC 45.1% | NCI-H460 lung 19.2% | HOP-92 NSCLC 81.6% | A549/ATCC NSCLC 47% | 786-0 renal 44.1% | COLO 205 colon 24.3% | DU-145 prostate 66.1% | K-562 leukemia 15.6% | MDA-MB-231 breast 35% | RXF 393 renal 57.9% | SF-268 CNS 52.3% | SF-295 CNS 27.2% | SF-539 CNS 21.9% | UACC-257 melanoma 59.4%

COc1ccc(OC)c2c1CCC1(C2)NC(=O)NC1=O (stereo not drawn)
inactive: NCI-H23 lung 106% | NCI-H226 lung 102% | NCI-H322M lung 107% | HOP-62 NSCLC 95.2% | NCI-H460 lung 107% | HOP-92 NSCLC 69.3% | A549/ATCC NSCLC 98.9% | 786-0 renal 113% | COLO 205 colon 98.9% | K-562 leukemia 105% | MALME-3M melanoma 96.5% | MDA-MB-231 breast 98.8% | RXF 393 renal 108% | SF-268 CNS 133% | SF-295 CNS 113% | SF-539 CNS 95.1% | M14 melanoma 105%

Cc1ccc2c(c1)C(=O)/C(=C\Nc1ccc(C(N)=O)cc1)C(O)O2 (stereo not drawn)
inactive: NCI-H23 lung 114% | NCI-H226 lung 154% | NCI-H322M lung 95.8% | HOP-62 NSCLC 88.3% | NCI-H460 lung 111% | A549/ATCC NSCLC 114% | 786-0 renal 110% | COLO 205 colon 108% | DU-145 prostate 107% | K-562 leukemia 97.7% | MALME-3M melanoma 86.7% | MDA-MB-231 breast 83.1% | RXF 393 renal 111% | SF-268 CNS 82.8% | SF-295 CNS 94% | SF-539 CNS 99.8% | UACC-257 melanoma 118%

CCCCCCCC[Si](OCC)(OCC)OCC
inactive: NCI-H23 lung 98.2% | NCI-H226 lung 96.1% | NCI-H322M lung 103% | HOP-62 NSCLC 101% | NCI-H460 lung 107% | A549/ATCC NSCLC 102% | 786-0 renal 99.3% | COLO 205 colon 108% | DU-145 prostate 105% | K-562 leukemia 99.2% | MALME-3M melanoma 91.6% | MDA-MB-231 breast 104% | RXF 393 renal 104% | SF-268 CNS 104% | SF-295 CNS 111% | SF-539 CNS 98.8% | UACC-257 melanoma 114% | M14 melanoma 98.7%

Cn1cc(NC(=O)Nc2cc(C(=O)O)n(C)c2)cc1C(=O)O
inactive: NCI-H23 lung 109% | NCI-H226 lung 82.1% | NCI-H322M lung 100% | HOP-62 NSCLC 94.3% | NCI-H460 lung 120% | A549/ATCC NSCLC 102% | 786-0 renal 109% | COLO 205 colon 113% | DU-145 prostate 121% | K-562 leukemia 83.1% | MALME-3M melanoma 89.1% | MDA-MB-231 breast 98.3% | SF-268 CNS 122% | SF-295 CNS 99.4% | SF-539 CNS 103% | UACC-257 melanoma 106% | M14 melanoma 108%
active: RXF 393 renal 9.73%

COP(=O)(OC)C(c1ccccc1)(c1ccccc1)c1ccccc1
inactive: NCI-H23 lung 104% | NCI-H226 lung 83.8% | NCI-H322M lung 95.4% | HOP-62 NSCLC 93.8% | NCI-H460 lung 108% | A549/ATCC NSCLC 74.5% | 786-0 renal 93.3% | COLO 205 colon 103% | DU-145 prostate 112% | K-562 leukemia 80.7% | MALME-3M melanoma 103% | MDA-MB-231 breast 90.2% | RXF 393 renal 36.9% | SF-268 CNS 120% | SF-295 CNS 60% | SF-539 CNS 95.9% | UACC-257 melanoma 82.1% | M14 melanoma 98.7%

CSc1nc2nc3c(nc2c(=O)n1C)C(=O)c1ccccc1C3=O
active: NCI-H23 lung -26.4% | NCI-H226 lung -55.6% | NCI-H322M lung -89.8% | HOP-62 NSCLC -97.9% | NCI-H460 lung -62% | HOP-92 NSCLC -40% | A549/ATCC NSCLC -67.3% | 786-0 renal -50.5% | COLO 205 colon -86.2% | DU-145 prostate -89.7% | MALME-3M melanoma -93% | MDA-MB-231 breast -4.27% | RXF 393 renal -79.3% | SF-268 CNS -17.9% | SF-295 CNS -93.4% | SF-539 CNS -99.8% | M14 melanoma -84.6%
